Most compounds without a hit are left out; they make up all but 10% or so of the library.
Pf growth 48h: inhibits P. falciparum growth in the first generation, 48 h | 310,000 tested, 5.9% active | Potency, µM (titrated, usually from 28.7 µM), without a hit: at the top dose activity change, negative = inhibition, hits mostly inhibitors | P. falciparum luciferase growth in erythrocytes, 48 h; active = well fitted inhibition curve with a large enough effect; inconclusive = small, poorly fitted or top-dose-only effect, or another doubt; inactive = no such curve, though single readings can be large or run the other way; also: % is scaled to controls: 0 for no effect and ±100 for the full control effect
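Luciferase-expressing P. falciparum in infected erythrocytes (2% hematocrit, 0.1% parasitemia final) in RPMI 1640/0.5% Albumax were exposed to compound for 48 hours at 37 C, 5% CO2; growth read as luminescence.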
NS1 function inh: inhibitors of influenza NS1 protein function. AID 2326. 270,000 tested, 0.4% active. Potency, µM (series often up to 46.1 µM), inactives show at the highest dose activity, positive = more growth; also: actives are rising curves; nearly all actives have a fitted effect of over 50% in size
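OD600 was taken as the measure of yeast growth restored by compound in an NS1-expressing S. cerevisiae strain. Cells had been washed out of glucose medium and diluted 1:100 into galactose -URA medium, pH 6.0.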
Pf growth 96h: inhibits malaria parasite growth, 96 h | Potency, µM (top dose mostly 28.7 µM), for inactives: top-dose activity change, negative = inhibition, most hits filed as inhibitors | P. falciparum luciferase reporter growth, 96 h | 320,000 tested, 6.9% active; active = well fitted inhibition curve with a large enough effect; inconclusive = small, poorly fitted or top-dose-only effect, or another doubt; inactive = no such curve, though single readings can be large or run the other way; also: % is scaled to controls: 0 for no effect and ±100 for the full control effect
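P. falciparum expressing integrated firefly luciferase, in erythrocytes at 2% hematocrit, 0.05% parasitemia, incubated with compounds 96 h at 37 C, 5% CO2. Growth inhibition read as loss of luminescence; two-generation exposure targets delayed-death apicoplast inhibitors.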
SARS PLP yeast: SARS-CoV PLP inhibition in yeast; S. cerevisiae expressing SARS-CoV PLpro, growth rescue; 330,000 tested, 0.19% active; Potency, µM (highest dose often 32.9 µM), inactives show at the highest dose activity, positive = growth rescue, actives largely listed as activators; also: 0% is about no effect; nearly all actives have a fitted effect of over 55% in size
* hit, by the source's call; [ ] = dose if it differs, or a comment. Unless noted, calls follow the shape of the full dose curve. Potency is read from the fitted curve at half-maximal effect.

Cc1ccc(CN2CCN(Cc3cnc(C)[nH]3)CC2CCO)cc1 (stereo unspecified) was read as Pf growth 48h -7%, NS1 function inh -3%, Pf growth 96h 12µM* and SARS PLP yeast 0%.
For Cc1ccc(S(=O)(=O)c2nc(S(=O)(=O)c3ccccc3)sc2N2CCN(C)CC2)cc1 the results were Pf growth 48h inconclusive, NS1 function inh -9%, Pf growth 96h inconclusive and SARS PLP yeast 8%.
CCCC1=[N+](CC(=O)c2ccccc2)CCn2c(C)ccc21 was read as Pf growth 48h inconclusive, NS1 function inh 19%, Pf growth 96h 10% and SARS PLP yeast -6%.
`CC(C)(C)n1nnnc1C(c1cccs1)N(Cc1ccc(Cl)cc1)CC1CCCO1` (stereo unspecified) gave Pf growth 48h 13µM*, NS1 function inh -1% and Pf growth 96h inconclusive.
`Cc1cccc2cc(-c3ccccc3)c(-c3ccccc3)c[n+]12` gave Pf growth 48h 1.9µM*, NS1 function inh 3%, Pf growth 96h 1.3µM* and SARS PLP yeast -8%.
For COc1ccc(S(=O)(=O)Nc2c(NC3CCCCC3)c3ccccc3oc2=O)cc1 the results were Pf growth 48h 1%, NS1 function inh -9%, Pf growth 96h inconclusive and SARS PLP yeast -2%.
For CCOC(=O)C1CCN(c2c(N3CCCCCC3)c(=O)c2=O)CC1 the results were Pf growth 48h 12%, NS1 function inh -4%, Pf growth 96h 10µM* and SARS PLP yeast 3%.
Screening Cc1ccccc1C(=O)c1cccn1CC(=O)NCCN1CCN(c2cccc(C)c2C)CC1 returned Pf growth 48h inconclusive, NS1 function inh -5%, Pf growth 96h 5.9µM* and SARS PLP yeast -11%.
For CCOc1cc(N2CCOCC2)c(OCC)cc1NC(=O)c1cc(C)cc(C)c1 the results were Pf growth 48h 13µM*, Pf growth 96h inconclusive and SARS PLP yeast -1%.
O=C(Nc1cccc2cccnc12)c1cccc2ccccc12 was read as NS1 function inh -5%, Pf growth 96h 1% and SARS PLP yeast -13%.
For Nc1nc(SCC(=O)c2c(N)n(C3CC3)c(=O)[nH]c2=O)n[nH]1 the results were Pf growth 48h -1%, Pf growth 96h 16% and SARS PLP yeast 2%.
O=C(O)CCSC1=NCCN1 was read as NS1 function inh 1%.
Screening CCOc1ccc(C(C)=O)cc1CN1C(=O)NC2(CCCCCCC2)C1=O returned Pf growth 48h 12µM*, NS1 function inh -7%, Pf growth 96h inconclusive and SARS PLP yeast 0%.
O=C(COc1ccccc1[N+](=O)[O-])Nc1ccc2c(c1)CCC2 was read as Pf growth 48h 86%, Pf growth 96h 192% and SARS PLP yeast 5%.
CCOC(=O)N1CCC(N(CCOC)C(=O)Nc2ccc(CC)cc2)CC1 was read as Pf growth 48h -26%, NS1 function inh -12%, Pf growth 96h 7.4µM* and SARS PLP yeast -3%.
`c1ccc2c(c1)CCOC2CNCCCN1CCCCC1` (stereo unspecified) gave Pf growth 48h inconclusive, NS1 function inh 6%, Pf growth 96h 12µM* and SARS PLP yeast -10%.
For CCC(C)(C)n1nnnc1C(c1cccs1)N1CCc2ccccc21 (stereo unspecified) the results were Pf growth 48h 9.3µM*, NS1 function inh -76%, Pf growth 96h 8%[5.75 µM] and SARS PLP yeast -9%.
Screening Cc1ccc(N(CC(=O)NC2CCCC2)C(=O)CNC(=O)c2cccs2)cc1C returned Pf growth 48h -6%, NS1 function inh 8%, Pf growth 96h -10% and SARS PLP yeast -1%.
NNC(=O)CN1C(c2ccc(Cl)cc2)=Nc2ccc(Br)cc2C1c1ccccc1 (stereo unspecified) was read as Pf growth 48h 8.3µM*, NS1 function inh 18%, Pf growth 96h 34% and SARS PLP yeast -5%.
Screening O=C(COC(=O)CNC(=O)c1ccc(Cl)c([N+](=O)[O-])c1)NCC1CCCO1 (stereo unspecified) returned Pf growth 48h -14%, Pf growth 96h 10% and SARS PLP yeast 1%.
COC(=O)[C@@]1(Cc2ccc(OC)cc2)[C@@H]2[C@@H](CC(=O)[C@H]2CC(=O)C(=O)N(C)C)CN1C(=O)c1ccccc1 was read as Pf growth 48h inconclusive, NS1 function inh -14%, Pf growth 96h inconclusive and SARS PLP yeast 3%.
COc1cccc(C(=O)O[C@H]2[C@H](Cc3ccccc3)NS(=O)(=O)[C@H]3C[C@@H]4C=C[C@]23O4)c1 was read as SARS PLP yeast -37%.
`COc1cc(OC)c(N(C)S(=O)(=O)c2cccc(C(=O)NC(C)C3CC4CCC3C4)c2)cc1Cl` (stereo unspecified) gave Pf growth 48h -7%, NS1 function inh 0%, Pf growth 96h 2.6µM* and SARS PLP yeast 1%.
Screening COc1ccc(S(=O)(=O)N2CCN(c3ccccc3)CC2)cc1 returned Pf growth 48h 17%, NS1 function inh -3%, Pf growth 96h 32% and SARS PLP yeast 1%.
CCN(CC)C(=O)CSc1nc2ccccc2c(=O)n1CC was read as NS1 function inh -13%, Pf growth 96h inconclusive and SARS PLP yeast 4%.
For Cc1cccc(NC(=O)CNC(=O)Cn2cc(C(F)(F)F)cc(Cl)c2=O)c1C the results were Pf growth 48h inconclusive, Pf growth 96h 22% and SARS PLP yeast -1%.
Screening CCOC(=O)Cc1csc(N/N=C\c2ccc(N(C)C)cc2)n1 returned Pf growth 48h 7.4µM*, NS1 function inh 7%, Pf growth 96h 9.3µM* and SARS PLP yeast 12%.
`CCN(C[C@H]1N[C@@](CC)(C(=O)OC)[C@H]2C(=O)N(Cc3ccccc3)C(=O)[C@@H]12)C(=O)c1ccc(F)cc1` gave SARS PLP yeast 5%.
For Cc1ccc(NC2=NCC(=O)N2C2CCCC2)cc1 the results were Pf growth 48h 15%, NS1 function inh 3%, Pf growth 96h 5.9µM* and SARS PLP yeast 1%.
`Cn1c(-c2cccs2)[n+](C)c2ccccc21` gave Pf growth 48h 1µM*, Pf growth 96h -11% and SARS PLP yeast -3%.
Screening CC(CC=O)CCCC(C)(C)O (stereo unspecified) returned Pf growth 48h 1% and Pf growth 96h -6%.
`CC(C)C(NC(=O)c1ccco1)C(=O)NCc1ccc(C(=O)O)cc1` (stereo unspecified) gave Pf growth 48h 18%, NS1 function inh -40%, Pf growth 96h 42% and SARS PLP yeast 0%.
Screening CN1CCN(NC(=O)Nc2ccc(F)cc2)CC1 returned Pf growth 48h 4%, NS1 function inh 9%, Pf growth 96h inconclusive and SARS PLP yeast 16%.
Screening CC1CCN(C(=O)c2ccc(N(C)S(C)(=O)=O)cc2)CC1 returned Pf growth 48h 0%, NS1 function inh 1%, Pf growth 96h inconclusive and SARS PLP yeast 5%.
